PINK1 expr mod – A Quantitative High throughput Screen to Identify Chemical Modulators of PINK1 Expression | PINK1 immunofluorescence, high-content cytometry, 24 h | Potency, µM (highest dose often 76.6 µM), inactives show at the top dose activation (PINK1 increase), hits mostly activators | 410,000 compounds, 0.2% hits | AID 624263, 2012; active = well fitted activation curve with a large enough effect; inconclusive = small, poorly fitted or top-dose-only effect; cell line not stated here; also: potency is read from the fitted curve at half-maximal effect; % of control where 0% means no effect; nearly all actives have a fitted effect of over 65% in size
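Decision-based qHTS: stable cells, 24 h exposure to five compound concentrations, CCCP as control. Fixed cells stained for PINK1 plus nuclear, mitochondrial and cell markers, cytometer read.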
miR-21 act – qHTS Assay for Modulators of miRNAs and/orActivators of miR-21; HeLa miR-21 FLuc reporter, luciferase, 48 h; Potency, µM (titrated, usually from 38.3 µM), for inactives: top-dose activity change, positive = activation, actives largely listed as activators; 340,000 tested, under 10 active; AID 2288, 2010;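 also: % of control where 0% means no effect; miR-21 action dims this reporter so a rising signal means less miR-21 action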
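HeLa cells stably expressing CMV-driven firefly luciferase with a downstream miR-21 binding sequence, endogenously expressing miR-21, were treated with titrations (up to about 40uM final) for 48 hours at 37 degree Celsius. Luciferase luminescence was read after lysis.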
GALK inh – qHTS Assay for Inhibitors of Human Galactokinase (GALK); Potency, µM (doses to about 57.5 µM), for the others: at the top dose activity change, negative = inhibition, hits mostly inhibitors; Purified GALK, Kinase-Glo residual ATP luminescence; P51570; 270,000 compounds, 0.007% hits; also: potency is read from the fitted curve at half-maximal effect; % is scaled to controls: 0 for no effect and ±100 for the full control effect
Target sequence (P51570 whole entry, looked up): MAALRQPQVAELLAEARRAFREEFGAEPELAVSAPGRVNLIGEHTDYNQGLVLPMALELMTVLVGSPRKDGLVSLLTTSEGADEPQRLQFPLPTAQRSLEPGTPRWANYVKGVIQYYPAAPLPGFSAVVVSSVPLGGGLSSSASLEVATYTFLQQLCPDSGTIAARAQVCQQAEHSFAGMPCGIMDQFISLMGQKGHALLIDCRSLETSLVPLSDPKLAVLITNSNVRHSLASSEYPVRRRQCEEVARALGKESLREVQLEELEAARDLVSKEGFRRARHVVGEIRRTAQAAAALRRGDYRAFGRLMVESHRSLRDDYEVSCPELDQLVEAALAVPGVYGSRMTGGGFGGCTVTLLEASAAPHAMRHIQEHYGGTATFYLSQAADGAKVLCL
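5 nM enzyme, 35 uM ATP, 100 uM galactose, 20 mM HEPES pH8.0, 5 mM MgCl2; 1 h RT; residual ATP by Kinase-Glo Plus luminescence, qHTS format.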
TrxR1 substrate – qHTS Assay for Substrates of Mammalian Selenoprotein Thioredoxin Reductase 1 (TrxR1): qHTS | Thioredoxin reductase 1, cytoplasmic (Rattus norvegicus), O89049 | purified TrxR1 substrate turnover, NADPH consumption readout | Potency, µM (doses to about 114 µM), for the others: top-dose activity change, negative = substrate turnover | 390,000 compounds, 0.01% hits; also: potency is read from the fitted curve at half-maximal effect; % is scaled to controls: 0 for no effect and ±100 for the full control effect; nearly all actives have a fitted effect of over 50% in size
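Rat TrxR1, dispensed at 90 nM, was prereduced with 400 uM NADPH (final) for 5 min at ~22 deg C, then incubated with compound 15 min before 400 uM selenite. A first-read NADPH fluorescence drop versus no-compound background flagged substrates.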
rTrxR1 inhibitor – qHTS Assay for Inhibitors of Mammalian Selenoprotein Thioredoxin Reductase 1 (TrxR1): qHTS; Thioredoxin reductase 1, cytoplasmic (Rattus norvegicus), O89049; recombinant rTrxR1, NADPH fluorescence consumption, selenite substrate; Potency, µM (series often up to 114 µM), for the others: at the top dose activity change, negative = inhibition, usual class: inhibitors; 390,000 compounds, 1% hits; also: potency is read from the fitted curve at half-maximal effect; % is scaled to controls: 0 for no effect and ±100 for the full control effect; nearly all actives have a fitted effect of over 65% in size
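Rat TrxR1 (90 nM in the dispensed reagent) was pre-reduced with 400 uM NADPH for 5 min at room temperature, then incubated with compound for 15 min. After 400 uM selenite was added, NADPH fluorescence (Ex 340/Em 450 nm) was followed for 8 min.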
* hit, by the source's call; ? = inconclusive; · = no result given; [ ] = dose if it differs, or a comment. An excerpt weighted towards active compounds, which were near 1.1% of everything screened. Unless noted, calls follow the shape of the dose curve; as a rule, active = well fitted curve in the direction sought with a large enough effect; inconclusive = small, poorly fitted or top-dose-only effect, or another doubt; inactive = no such curve, though single readings can be large; an effect the other way counts as inactive or inconclusive.

SMILES | PINK1 expr mod | miR-21 act | GALK inh | TrxR1 substrate | rTrxR1 inhibitor
c1ccc(CNc2ncnc3ccc(-c4ccc5c(c4)OCO5)cc23)cc1 | 1% | · | · | · | ·
COc1cc(OC)c(/C=C/c2cc3ccccc3c[n+]2C)c(OC)c1 | 11µM* | · | · | -15% | -23%
COc1ccccc1CCN1COc2c(cc3c(C)c(C)c(=O)oc3c2C)C1 | 3% | 0% | · | 587% | 89µM*
Cn1c(=O)c(-c2cccs2)nc2cnc(OCc3ccccc3)nc21 | 0% | · | · | · | ·
Cc1n[nH]c(=S)n1/N=C/c1ccccc1OCc1ccc(Cl)cc1Cl | 13µM* | -2% | 4% | 3% | 9%
CC1CCCN(c2cc(N(C)CCO)c([N+](=O)[O-])c3nonc23)C1 (stereo not drawn) | -1% | -3% | -1% | -13%[57.1 µM] | -10%[57.1 µM]
CCCN(CCC)C(=O)Cn1c(=O)n(-c2cccc(OC)c2)c(=O)c2c3c(sc21)CCCC3 | 2% | 1% | · | -4% | 10%
CCCCCCCCN1C(=O)[C@H](CC(=O)NCc2ccc(C)o2)C[C@@]2(C(=O)OC)CCCCC=C12 | 20% | · | · | · | ·
CCOC(=O)C1(C)C=C(Nc2ccc(C(=O)O)cc2)C(=O)N1c1ccc(C(=O)O)cc1 (stereo not drawn) | -1% | 0% | · | -10% | -2%
CC1(C)CC(=O)C(C(c2ccc(F)cc2)C2C(=O)CC(C)(C)CC2=O)C(=O)C1 | -1% | 0% | 1% | -5%[57.1 µM] | 4%[57.1 µM]
Oc1ccc(NCc2ccc(OCc3ccccc3Cl)cc2)cc1 | 0% | 1% | · | -11% | 45µM*
COc1ccc(CCNC(=O)CSc2ccc(-c3ccco3)nn2)cc1 | 0% | 2% | 4% | 13% | -46%
CC(C)CNC(=O)C1Nc2ccccc2C2C=CCC12 (stereo not drawn) | 0% | · | · | 9%[57.1 µM] | 10µM*
CCOC(=O)c1ccccc1Nc1cn(C(C)=O)c2ccccc12 | 28% | 0% | -2% | 7% | ?
COC(=O)c1ccc(-n2c(CCC(=O)O)ccc2-c2ccc(C)cc2)cc1 | -4% | -5% | 4% | 5% | 45µM*
CCOc1ccc(NC(=O)c2oc3ccccc3c2NC(=O)c2c(F)cccc2F)cc1 | 7% | -4% | · | 19% | 56µM*
CCCn1c(CCC(=O)O)ccc1-c1cccs1 | 0% | -3% | -1% | 31% | 50µM*
COc1ccc(C2CC(=O)c3cc(-c4nc(-c5ccc(Cl)cc5)c(C)s4)c(=O)[nH]c3C2)cc1 (stereo not drawn) | 7% | -4% | · | 11% | 25%
O=C(CSc1ccc(-c2ccco2)nn1)c1ccc(F)cc1 | 0% | -39% | 1% | -4% | 8.9µM*
Cc1ccc(-c2ccccc2NC(=O)CS(=O)CC(=O)Nc2ccc(C)c(Cl)c2)o1 (stereo not drawn) | 9% | -8% | 7% | 1% | 3.5µM*
COc1cc(-c2nnc(SCC(=O)N3CCCc4ccccc43)o2)cc(OC)c1OC | 2% | 10% | · | -6% | 0%
Cc1ccc(Cn2c(CN3CCC(C(=O)NCc4ccccc4C)CC3)cc3ccccc32)cc1 | 1% | 7% | · | -14%[57.1 µM] | -4%[57.1 µM]
CCc1ccccc1OCC(=O)Nc1ccc(N2CCCC2)cc1C | 28µM* | · | · | 20%[57.1 µM] | ?
O=C(C=Cc1ccco1)c1ccco1 | 0% | · | · | 13%[57.1 µM] | 14µM*
COc1ccccc1NC(=O)c1c(-c2ccc(C)cc2)nnc2ccccc12 | 1% | -30% | · | 0%[57.1 µM] | 2%[57.1 µM]
O=C(/C=C/c1ccco1)NCCc1ccc(F)cc1 | -2% | -32% | -1% | 4% | 45µM*
CCOC(=O)Cc1ccc(NC(=O)NCc2c(-n3cccc3)sc3c2CCCC3)cc1 | 16% | 1% | · | -4% | 9%
CCOc1ccc(C2c3[nH]c4ccccc4c3CCN2C(=O)Cc2cccc(OCC)c2OCC)cc1 (stereo not drawn) | 1% | 18% | · | -7%[57.1 µM] | 12%[57.1 µM]
